Screen size: about 300,000 compounds; about 37,000 (12%) were called active. Rule as the data show it: active = max response mostly above about 13% (no sharp cut-off); inactive = mostly below about 14%. The entries come from a sample that favours actives as a whole.
Assay: Cycloheximide Counterscreen for Small Molecule Inhibitors of Shiga Toxin; also: read at 38.3 µM for the half of the compounds with a filed dose; 0% is about no effect
Details: cell reporter, cycloheximide protein synthesis inhibition counterscreen; active compounds read high
For `O=C(N/N=C/c1cccnc1)c1ccc(NC(=O)c2ccc(F)cc2)cc1`, the max response was -1.26% (inactive).
With `CC(C(=O)Nc1ccc(O)c(C(=O)O)c1)N1C(=O)/C(=C/c2cccs2)SC1=S` (configuration not stated) the max response was -1.39% (inactive).
For `CC(C)=NN1C(=O)c2ccccc2NC1(C)C`, the max response was 37.9% (active).
With `Cc1ccc(CSCC2Nc3ccc(C(=O)N4CCN(c5ccc(F)cc5)CC4)cc3NC2=O)cc1` (configuration not stated) the max response was -5.97% (inactive).
In the case of `COc1ccc2c(c1)CCc1cn3ncc(C#N)c3nc1-2`, the max response is reported as -3.03% (inactive).
With `CCCCC(O)(CCCC)C(=O)NN(C(=O)CCl)c1ccccc1` the max response was 4.18% (inactive).
For `COc1ccc(N2CCN(C(=O)c3ccccc3NC(=O)C3=C(C)OCCS3)CC2)cc1`, the max response was -5.37% (inactive).
With `COc1ccc2nc(NC(=O)NC3CCCCC3)sc2c1` the max response was 47.7% (active).
For `O=CN1CCN(C2CC(=O)N(c3ccc4c(c3)OCO4)C2=O)CC1` (configuration not stated), the max response was 11.4% (inactive).
For `O=C(O)CC(Cc1ccccc1)C(=O)Nc1ccc([N+](=O)[O-])cc1` (configuration not stated), the max response was 11.6% (inactive).
With `CCn1c(SCC(=O)N(C)C2CCS(=O)(=O)C2)nnc1-c1cccs1` (configuration not stated) the max response was -1.86% (inactive).
In the case of `Cn1c(N2CCOCC2)c(C=O)c2ccccc21`, the max response is reported as -2.7% (inactive).
In the case of `COc1ccccc1C(=O)NCc1nnc(SC(C)C(=O)Nc2nccs2)n1C` (configuration not stated), the max response is reported as 2.76% (inactive).
For `COc1ccccc1N=C(C)C1=C(O)COC1=O`, the max response was -3.1% (inactive).
For `O=C(/C=C/c1ccccc1)c1ccccc1O`, the max response was 29.3% (active).
In the case of `O=C(OCC1O[C@@H](OC(=O)c2cc(O)c(O)c(O)c2)[C@@H](OC(=O)c2cc(O)c(O)c(O)c2)[C@@H](OC(=O)c2cc(O)c(O)c(O)c2)[C@@H]1OC(=O)c1cc(O)c(O)c(O)c1)c1cc(O)c(O)c(O)c1` (some centres not stated), the max response is reported as -3.49% (inactive).
With `COc1ccc(/C(O)=C2/C(=O)C(=O)N(CCCN(C)C)C2c2ccccc2)cc1OC` (configuration not stated) the max response was 5.45% (inactive).
With `COc1ccc(CNC(=O)C(Cc2ccccc2)n2cccc2)cc1` (configuration not stated) the max response was -3.21% (inactive).
In the case of `Cc1ccc(S(=O)(=O)NCC(=O)N2CCN(c3ccccn3)CC2)cc1`, the max response is reported as -5.16% (inactive).
With `O=C(O)/C=C/c1cn(Cc2ccccc2)nc1-c1cccs1` the max response was 0.958% (inactive).
With `O=C(NCc1ccc2c(c1)OCO2)c1cc(F)c(F)cc1Cl` the max response was 16.6% (inactive).
For `CC(C)CC(NC(=O)C1CCCN1C(=O)[C@@H](C)NC(=O)OCc1ccccc1)C(=O)NCC(N)=O` (some centres not stated), the max response was 18.5% (inactive).
With `Cc1nc(-c2ccccc2)sc1C(=O)/C=C/N(C)C` the max response was 45.3% (active).
For `CCOc1cc(/C=C2\SC(N3CCCCC3)=NC2=O)ccc1O`, the max response was 36.3% (active).
With `COCCNC(=O)Nc1ccc2nc(-c3ccco3)c(-c3ccco3)nc2c1` the max response was -4.08% (inactive).
For `COc1ccc(CCNC(=O)C(=O)NCC2OCCN2S(=O)(=O)c2ccc(F)cc2)cc1OC` (configuration not stated), the max response was 1.66% (inactive).
With `CC(=O)Nc1ccc(NC(=O)CSc2nnnn2-c2ccccc2F)cc1` the max response was 9.54% (inactive).
For `O=C(Nc1ccccc1N1CCOCC1)c1csc2c1CCCC2`, the max response was 8.7% (inactive).
For `Cc1ccc(-c2cc(C(=O)N/N=C/C=C/c3ccccc3)n[nH]2)o1`, the max response was -1.74% (inactive).
With `CCOC(=O)Cn1c(=O)sc2cccc(Cl)c21` the max response was -1.55% (inactive).
For `CC(C)n1c(CN2CCN(Cc3ccccc3)CC2)nc2ccccc21`, the max response was -2.09% (inactive).
For `O=S(=O)(c1ccccc1)N1CN(Cc2ccc(F)cc2)c2nc3ccccc3nc21`, the max response was 19.8% (active).
In the case of `N#Cc1ccc(Cn2cc(C(=O)c3ccco3)c3ccccc32)cc1`, the max response is reported as 21.7% (inactive).
For `CC(C)CNS(=O)(=O)c1ccc(C(=O)Nc2ccc3c(c2)OCO3)cc1`, the max response was -0.729% (inactive).
In the case of `S=c1[nH]c(-c2cccs2)cn1-c1ccccc1`, the max response is reported as 34.1% (active).
For `Brc1c(CSc2nncc3ccccc23)nc2ccccn12`, the max response was 38.5% (active).
With `Cc1ccc2nc(-c3ccncc3)cc(C(=O)Nc3ccncc3)c2c1` the max response was 6.6% (inactive).
In the case of `COC(=O)c1cc2c(N)c(C(=O)c3ccc(Cl)cc3)sc2nc1C(OC)OC`, the max response is reported as -3.14% (inactive).
In the case of `Cc1cnc(NC(=O)CSc2nnc(C)s2)s1`, the max response is reported as 20.1% (inactive).
With `COc1ccc(CNC(=O)C(C)n2nc(C)c3c(C)n(-c4ccccc4)nc3c2=O)c(OC)c1` (configuration not stated) the max response was -7.8% (inactive).
In the case of `COc1ccccc1NC(=O)c1cc(N2C(=O)C3C4CCC(C4)C3C2=O)ccc1Cl` (configuration not stated), the max response is reported as 21.1% (inactive).
With `COc1ccc(C2=NS(=O)(=O)N(C)C(C(=O)N(C)Cc3ccccc3)=C2)cc1` the max response was -2.93% (inactive).
In the case of `COc1ccc(NC(=O)C2CCN(S(=O)(=O)c3ccc4[nH]c(=O)oc4c3)CC2)c(OC)c1`, the max response is reported as -1.11% (inactive).
For `O=C(N/N=C\c1cccnc1)c1cc(-c2ccccc2)nc2c(Cl)cccc12`, the max response was -2.05% (inactive).
With `O=C1COc2ccc(NC(=O)N3CCN(c4ccc(F)cc4)CC3)cc2N1` the max response was -3.27% (inactive).
For `COc1ccc(/C=C/C(=O)OCC(=O)Nc2cccc(Oc3ccccc3)c2)c(OC)c1`, the max response was -2% (inactive).
In the case of `OCCN1CCN(c2nnc(-c3ccccc3)c3ccccc23)CC1`, the max response is reported as -4.91% (inactive).
With `COc1ccc(-c2oc3ncnc(NCCCO)c3c2-c2ccc(OC)cc2)cc1` the max response was -2.49% (inactive).
In the case of `C[C@@H]1O[C@@H](OC[C@H]2O[C@@H](Oc3cc(O)c4c(c3)O[C@H](c3ccc(O)c(O)c3)CC4=O)[C@H](O)[C@@H](O)[C@@H]2O)[C@H](O)[C@H](O)[C@H]1O`, the max response is reported as -3.85% (inactive).
For `COc1ccccc1C(=O)N1C(CC(=O)Nc2ccccc2C)C(=O)NC2CCCCC21` (configuration not stated), the max response was -3.1% (inactive).
In the case of `O=C(Cc1c(F)cccc1Cl)Nc1ncc([N+](=O)[O-])s1`, the max response is reported as 32.7% (active).
For `Cc1cc(NC(=O)CSc2nnnn2-c2ccc(F)cc2)no1`, the max response was -1.5% (inactive).
In the case of `CCN1CCN(c2ccc(NC(=O)c3cnccn3)cc2)CC1`, the max response is reported as 26% (active).
With `O=c1c2cc(Br)ccc2nc(-c2cccc(Cl)c2)n1O` the max response was -6.07% (inactive).
In the case of `O=C(Nc1ccc2c(c1)CCC2)c1ccc(Br)s1`, the max response is reported as 72% (active).
For `CC(C)CC(O)C1CCN(C(=O)CCc2nnc(-c3ccc4c(c3)OCO4)o2)CC1` (configuration not stated), the max response was 13.8% (inactive).
For `CCCCNC(=O)c1cn(CC)c2cc(N3CCN(C(=O)c4ccco4)CC3)c(F)cc2c1=O`, the max response was -2.67% (inactive).
In the case of `O=C(Nc1sc2c(c1-c1nc3ccccc3[nH]1)CCCC2)C1CC1`, the max response is reported as 16.7% (inactive).
For `COc1ccc(-c2cn(-c3ccc(C)cc3)c(=O)n2CC(=O)Nc2ccc(OC)c(OC)c2)cc1`, the max response was 12.3% (inactive).
In the case of `O=C(CSc1nc2ncccc2[nH]1)Nc1ccc2c(c1)OCCO2`, the max response is reported as 25.8% (active).
For `Cc1cc(-c2csc(N)n2)c(C)n1Cc1ccccc1`, the max response was 22.9% (active).
For `COc1ccc(CC(=O)Nc2ccc(C(=O)NC(C)(C)C)cc2)cc1`, the max response was 7.23% (inactive).
For `Cc1cccc(NC(=O)COC(=O)CCc2ccccc2)c1C`, the max response was -2.64% (inactive).
With `Cc1ccc(C(=O)COC(=O)CCN2C(=O)C3C4CCC(C4)C3C2=O)cc1C` (configuration not stated) the max response was 11.1% (inactive).
In the case of `COc1ccccc1CNS(=O)(=O)c1c(C)[nH]c(C)c1C(=O)N1CCCCC1`, the max response is reported as 11% (inactive).
With `CCOc1ccccc1-c1cc(C(=O)N2CCOCC2)c2ccccc2n1` the max response was -3.29% (inactive).
With `O=C(CN1CCN(S(=O)(=O)c2ccc(Br)cc2)CC1)Nc1ccccc1C(=O)c1ccccc1` the max response was -0.92% (inactive).
In the case of `CC[C@@H]1Cc2cc(O)ccc2C2=C1c1ccc(O)cc1C[C@H]2CC`, the max response is reported as -6.86% (inactive).
In the case of `O=C(Nc1ccnc(-c2ccncc2)n1)c1cccs1`, the max response is reported as -2.6% (inactive).
With `COc1ccc(Nc2nc(-c3ccccc3)cs2)cc1` the max response was 46.6% (active).
With `CC1C(=O)C(C)C(c2ccc(O)cc2)NC1c1ccc(O)cc1` (configuration not stated) the max response was -3.88% (inactive).
With `CCOCCCN(C)C1CCN(C(=O)c2oc3ccccc3c2NC(=O)COc2cccc(C)c2)CC1` the max response was -3.98% (inactive).
In the case of `O=S(=O)(/C=C/c1ccccc1)NCCc1ccccn1`, the max response is reported as 10.5% (inactive).
In the case of `COc1ccccc1Nc1ncnc2c1oc1ccccc12`, the max response is reported as 22.8% (active).
For `O=C(O)C1CCC(CNS(=O)(=O)c2ccc(Br)cc2)CC1` (configuration not stated), the max response was -3.43% (inactive).
With `Cc1cccc(N2CCN(C(=O)c3cccc(S(=O)(=O)N4CCc5ccccc5C4)c3)CC2C)c1` (configuration not stated) the max response was 1.1% (inactive).
With `COc1ccc(/C=C(\NC(=O)c2ccccc2)C(=O)NCCN2CCOCC2)cc1OC` the max response was -1.94% (inactive).
In the case of `Cc1nc(SCc2ccc(F)cc2)c([N+](=O)[O-])[nH]1`, the max response is reported as 12.6% (active).
In the case of `O=C(CN(C(=O)c1nsc(Cl)c1Cl)c1cccc(F)c1)NC1CCCC1`, the max response is reported as -1.97% (inactive).
In the case of `COCCCNc1nc2c(-c3cccc(C(F)(F)F)c3)nnn2c2ccccc12`, the max response is reported as -2.05% (inactive).
For `Cn1c(=O)n(Cc2ccco2)c(=N)c2c3c(sc21)CCCC3`, the max response was -4.49% (inactive).
With `CCOCCc1nn2c(=O)cc(CSCC(=O)Nc3cccc(C)c3C)nc2s1` the max response was -4.2% (inactive).
For `O=[N+]([O-])/C=C/c1ccc2c(ccn2Cc2ccccc2)c1`, the max response was -1.88% (inactive).
In the case of `Cc1ccc(NC(=O)c2ccc(Oc3ncccn3)cc2)cc1`, the max response is reported as 32.1% (active).
With `CCOCCCNC(=O)C(NC(=O)CNC(=O)c1ccccc1)c1ccc(OC)cc1` (configuration not stated) the max response was -3.78% (inactive).
In the case of `COc1ccc(Oc2c(Cl)cnn(-c3ccccc3)c2=O)cc1`, the max response is reported as -1.92% (inactive).
In the case of `O=C(OCC(=O)c1cccs1)c1ccc([N+](=O)[O-])o1`, the max response is reported as 3% (inactive).
For `CC(=O)Nc1ccc(S(=O)(=O)NCC2CCC(C(=O)NCCc3ccccc3)CC2)cc1` (configuration not stated), the max response was -1.06% (inactive).
For `CS(=O)(=O)N(Cc1ccccc1)c1ccc(C(=O)NN=C2CCCCCC2)cc1`, the max response was 0.492% (inactive).
For `COC(=O)c1ccc(-n2cnc3ccccc32)nc1`, the max response was 24.9% (active).
For `Cc1cc(NC(=O)CSCc2ccccc2C)no1`, the max response was 12.4% (inactive).
For `CCc1cccc(NC(=O)CCCN2C(=O)C(c3ccccc3)Oc3cccnc32)c1` (configuration not stated), the max response was 11.2% (inactive).

— PubChem BioAssay AID2314 (National Center for Advancing Translational Sciences (NCATS), 2010)
